Most compounds without a hit are left out; they make up all but 9.9% or so of the library.
KB-3-1 tox: qHTS assay for MDR1-selective chemotherapeutics: Primary screen using the parental adenocarcinoma cell KB-3-1. 1.4% of 400,000 active. Potency, µM (top dose mostly 46.1 µM), most hits filed as cytotoxic. KB-3-1 viability, CellTiter-Glo ATP luminescence, 72 h; note: potency is the fitted concentration of half-maximal effect; % is set by controls: 0 for no effect and ±100 for the full control effect; nearly all actives have a fitted effect of over 60% in size
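Cells are dispensed, compounds pinned in, plates held at 37 °C for 72 h, then CellTiter-Glo is added and luminescence read after 10 minutes. Cell line: parental KB-3-1 in phenol-red-free DMEM, 10% FBS.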
MCF10A rereplic: A quantitative high throughput screen for small molecules that induce DNA re-replication in MCF 10a normal breast cells; MCF 10A DNA re-replication, Hoechst nuclear intensity, 48 h; Potency, µM (doses to about 46.1 µM), without a hit: top-dose activity, positive = re-replication, usual class: activators; AID 624296, 2012; 2.9% of 350,000 active; note: potency is the fitted concentration of half-maximal effect; % of control where 0% means no effect; nearly all actives have a fitted effect of over 50% in size
KB-V1 MDR tox: qHTS assay for MDR1-selective chemotherapeutics: Primary screen using the drug-selected MDR subline cells KB-V1; KB-V1 MDR cells viability, CellTiter-Glo, 72 h; Potency, µM (top dose mostly 46.1 µM), hits mostly cytotoxic; 3.4% of 400,000 active; AID 1347076, 2019; note: potency is the fitted concentration of half-maximal effect; % is set by controls: 0 for no effect and ±100 for the full control effect; nearly all actives have a fitted effect of over 60% in size
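Luminescent ATP read-out (CellTiter-Glo, 10 min) measures survival of drug-selected KB-V1 MDR cells after 72 h, 37 degrees C compound exposure. Medium: phenol-red-free DMEM, 10% FBS. Values from fitted concentration-response curves.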
IL1B secr inh: qHTS for Inhibitors of Inflammasome Signaling: IL-1-beta AlphaLISA Primary Screen; THP-1 LPS/ATP IL-1B secretion, AlphaLISA, 16 h; hits give low values; activity change, % at 57.5 µM; 4.7% of 360,000 active; in the data active = activity change below about -50%; inconclusive = mostly about -30% to -49%; note: % is set by controls: 0 for no effect and ±100 for the full control effect
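Secreted IL-1B measured by AlphaLISA bead assay after 16 h compound exposure of THP-1 cells; compounds (final up to 57.5 uM) added 1 h before LPS (250 ng/mL) and ATP (1.25 mM) stimulation; lower signal means less secretion.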
SW480 rereplic: A quantitative high throughput screen for small molecules that induce DNA re-replication in SW480 colon adenocarcinoma cells; AID 624297, 2012; 1.8% of 340,000 active; Potency, µM (series often up to 46.1 µM), without a hit: at the top dose re-replication activation, most hits filed as activators; SW480 DNA re-replication, Hoechst DNA content imaging, 48 h; note: potency is the fitted concentration of half-maximal effect; % of control where 0% means no effect; nearly all actives have a fitted effect of over 55% in size
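Treated cells incubate 48 hr (37 C, 5% CO2), are stained 40 min with Hoechst, and nuclear fluorescence is enumerated; a rise in nuclei with high DNA signal marks re-replication.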
Numbers without * were called inactive; i = inactive; ? = inconclusive; nt = not tested or not shown; [ ] = remark or other dose. Unless noted, calls come from the whole dose curve; as a rule, active = well fitted curve in the direction sought with a large enough effect; inconclusive = small, poorly fitted or top-dose-only effect, or another doubt; inactive = no such curve, though single readings can be large; an effect the other way counts as inactive or inconclusive.

SMILES	KB-3-1 tox	MCF10A rereplic	KB-V1 MDR tox	IL1B secr inh	SW480 rereplic
CC(=O)Nc1nonc1-c1nc2ccccc2n1Cc1nnc(C)o1	i	2.9%	?	29.7	-1.6%
Cc1ccccc1NC(=O)c1ccc(CN2CCc3ccccc3C2)cc1	10.3µM*	?	?	-14.7	-1.8%
Cc1ccc(C(=O)C2CCN(CC(=O)NC3CCCCC3)CC2)cc1	i	2.6%	13µM*	-17.6	5.6%
CCn1c(NCc2ccccc2NS(=O)(=O)c2ccc(C)cc2)nc2ccccc21	?	?	?	-12.6	?
CCc1cccc(C)c1NC(=O)COC(=O)c1c2c(nc3ccccc13)/C(=C\c1cccs1)CCC2	i	10.3µM*	14.6µM*	-11.2	18.4µM*
CCN(CC)S(=O)(=O)c1cc(NC(=O)Cn2ncc(Cl)c(Cl)c2=O)ccc1C	?	?	i	-58.9*	?
CN1C(=O)CCC(CCC(=O)O)(c2ccccc2O)C1=O (stereo not drawn)	i	-0.8%	i	14.4	1.7%
CCOc1cc(Cl)c(CNCCCN2CCOCC2)cc1OC	i	13.8%	i	5.2	-3.2%
O=C(O)CCCC(=O)Nc1nncs1	i	-4.9%	i	-10.6	-3.3%
COc1ccc(CCNC(=O)Cn2ccc3c(OC)cccc3c2=O)cc1OC	i	-2.0%	i	11.9	-2.6%
COc1cc(CN2CCCC(CO)(Cc3ccccc3C)C2)cc2c1OCO2 (stereo not drawn)	?	16.2%	i	-62.8*	-12.4%
CC1CC(C)(C)NC(=S)O1 (stereo not drawn)	i	1.1%	i	-15.3	14.4%
Nc1c(C(=O)Nc2ccccc2F)sc2nc3c(cc12)CCCCCC3	13µM*	nt	6.51µM*	nt	nt
O=C(Nc1ccc(F)cc1F)C1CCN(S(=O)(=O)c2ccc3[nH]c(=O)ccc3c2)CC1	i	nt	i	nt	nt
COc1ccc(Cl)cc1NC(=O)NCC1CCN(Cc2cc(C)ccc2C)CC1	?	19.9%	23.1µM*	-56.2*	19.0%
COc1cc(-c2csc(N3CCOCC3)n2)cc(OC)c1OC	i	-3.7%	i	?	-2.5%
c1ccc2c(c1)CCc1ccccc1C2=C1CCNCC1	?	-6.2%	?	-66.0*	21.0%
N#CCOc1coc(CN2CCN(c3ccccc3)CC2)cc1=O	i	-1.3%	i	-5.5	15.3%
O=C(N/N=C/c1ccc(F)cc1)c1cc(-c2ccco2)nc2ccccc12	?	13µM*	?	27.6	?
CCCCc1ccc(NC(=O)CSc2nc(=O)n(CCCN3CCOCC3)c3c2CCC3)cc1	i	24.3%	i	-83.2*	12.8%
CCOC(=O)c1ccc(NC(=O)c2nc[nH]c2C(=O)N[C@@H](Cc2ccccc2)C(=O)OC(C)(C)C)cc1	13µM*	-0.8%	i	-73.1*	?
O=C(NNC(=O)C1CCCC1)c1cc([N+](=O)[O-])cc([N+](=O)[O-])c1	i	2.8%	i	5.6	-2.8%
NS(=O)(=O)c1cccc(NS(=O)(=O)c2ccc(/C=C/C(=O)O)cc2)c1	i	1.3%	i	11.4	-8.0%
Cc1ccc(SC[C@H](c2ccccc2)N2CCN(CCc3ccccc3)CCC2=O)cc1	i	8.2µM*	i	18.1	0.4%
CCCCn1c(N)c(N(CC(C)C)C(=O)c2cc3ccccc3cc2OC)c(=O)[nH]c1=O	i	?	i	-5.9	-141.7%
SMILES	KB-3-1 tox	MCF10A rereplic	KB-V1 MDR tox	IL1B secr inh	SW480 rereplic
COc1ccc(CNC(=O)c2csc(Cc3ccc(Cl)cc3)n2)cc1	i	?	?	-55.1*	9.4%
O=C(N/N=C/c1cccc(F)c1)c1ccc(Cl)cc1	i	0.9%	i	0.0	4.0%
O=C(NCc1ccncc1)c1cn(-c2ccccc2)nc1-c1cccnc1	i	3.0%	i	18.5	-1.4%
CCOc1ccc(OCC)c(NC(=O)CN(C)S(=O)(=O)c2ccc3nc(C)sc3c2)c1	i	20.6µM*	?	-50.4*	-1.2%
O=C(c1cccc(F)c1)N1CCc2ccccc21	i	0.184µM*	i	8.5	1.4%
COc1cccc(N2CCN(C(=O)c3cc(-c4ccc(F)cc4)[nH]c3C)CC2)c1	i	?	i	?	0.3%
CC(C)c1ccc(S(=O)(=O)/N=C2\C=C(NS(=O)(=O)c3ccccc3)C(=O)c3ccccc32)cc1	?	?	?	22.4	?
O=C(NNC(=O)c1ccc(S(=O)(=O)N2CCOCC2)cc1)c1ccccc1	i	1.8%	i	1.8	-8.2%
CC1(C)CC(=O)C(C(c2ccccc2F)C2C(=O)CC(C)(C)CC2=O)C(=O)C1	i	0.7%	i	-1.5	-2.9%
O=C1/C(=C/c2ccccc2F)SC(=S)N1CC(=O)N1CCCCC1c1cccnc1 (stereo not drawn)	i	?	i	-61.2*	-2.6%
COCCNC(=O)CN1C(=O)/C(=C/c2ccccc2)Oc2ccc(C(C)(C)C)cc21	i	?	i	-52.9*	15.3%
NC(=O)C1CCN(c2ncnc(-c3ccc4c(c3)OCCCO4)n2)CC1	i	nt	i	nt	nt
COc1ccc(S(=O)(=O)c2nnn(-c3ccc(C(C)C)cc3)c2C)cc1	i	nt	?	nt	nt
CCCNC(=O)COCc1cc(-c2ccc(F)cc2)on1	i	nt	i	nt	nt
Cc1ccc(/C=N\NC(=O)c2ccc3c(c2)OCO3)o1	i	-3.0%	i	-18.1	-6.1%
O=C(O)COc1ccccc1C(Nc1ccccn1)c1cc(Cl)c2cccnc2c1O (stereo not drawn)	i	18.4µM*	i	18.5	-2.3%
O=C(CCNC(=O)c1ccccc1Cl)Nc1ccncc1	i	9.2%	i	21.7	-2.0%
O=C(CN1C(=O)/C(=C\c2ccccc2Cl)Sc2ccccc21)NCCCN1CCOCC1	i	18.4µM*	i	?	18.4µM*
CC1CC(C)CN(C(=O)/C(=C\c2ccccc2)c2ccccc2)C1 (stereo not drawn)	?	20.6µM*	8.2µM*	?	-23.0%
O=C1[C@H](Oc2ccccc2)[C@@H](c2ccccc2)N1c1ccncc1	i	?	i	-104.2*	?

Screening data: PubChem, National Center for Advancing Translational Sciences (NCATS)
